Drawing on the supplement of paper PMC10849652, this text covers log2 fold change for 29 targets.

Targets with a hit are over-represented here; the source holds about 8,800 in all. About 0.5% of all pairs of compound and target were hits. Values without a mark were called inactive.

Sequence of UniProt Q99766 (Q99766 whole entry, looked up): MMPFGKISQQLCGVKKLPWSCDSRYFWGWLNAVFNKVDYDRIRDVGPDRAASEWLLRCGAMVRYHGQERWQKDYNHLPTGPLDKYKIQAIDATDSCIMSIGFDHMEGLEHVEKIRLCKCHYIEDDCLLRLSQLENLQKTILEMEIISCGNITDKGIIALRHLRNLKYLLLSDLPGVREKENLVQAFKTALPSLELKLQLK
Sequence of UniProt O15247 (O15247 whole entry, looked up): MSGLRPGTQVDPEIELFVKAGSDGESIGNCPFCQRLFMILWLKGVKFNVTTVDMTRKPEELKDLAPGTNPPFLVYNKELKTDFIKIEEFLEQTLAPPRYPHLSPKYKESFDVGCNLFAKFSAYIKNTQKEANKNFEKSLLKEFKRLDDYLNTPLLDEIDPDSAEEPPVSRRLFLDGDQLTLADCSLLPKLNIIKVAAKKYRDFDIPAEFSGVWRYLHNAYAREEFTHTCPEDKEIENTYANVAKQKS
Sequence of UniProt P33240 (P33240 whole entry, looked up): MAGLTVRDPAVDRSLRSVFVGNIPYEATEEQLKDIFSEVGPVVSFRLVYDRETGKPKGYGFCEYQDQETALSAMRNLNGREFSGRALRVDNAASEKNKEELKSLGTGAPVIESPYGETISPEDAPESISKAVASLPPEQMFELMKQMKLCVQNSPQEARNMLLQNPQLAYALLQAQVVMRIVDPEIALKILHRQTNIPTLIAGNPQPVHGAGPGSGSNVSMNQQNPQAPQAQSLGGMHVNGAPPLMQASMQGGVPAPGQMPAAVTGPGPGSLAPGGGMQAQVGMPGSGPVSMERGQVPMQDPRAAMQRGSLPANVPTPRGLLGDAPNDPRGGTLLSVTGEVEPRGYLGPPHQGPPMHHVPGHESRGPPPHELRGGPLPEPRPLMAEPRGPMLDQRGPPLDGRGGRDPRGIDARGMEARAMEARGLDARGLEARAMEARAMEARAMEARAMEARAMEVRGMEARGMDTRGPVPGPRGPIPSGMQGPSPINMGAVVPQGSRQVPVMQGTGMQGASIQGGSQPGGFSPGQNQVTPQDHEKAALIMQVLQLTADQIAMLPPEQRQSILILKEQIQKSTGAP
Sequence of UniProt P57737 (P57737 whole entry, looked up): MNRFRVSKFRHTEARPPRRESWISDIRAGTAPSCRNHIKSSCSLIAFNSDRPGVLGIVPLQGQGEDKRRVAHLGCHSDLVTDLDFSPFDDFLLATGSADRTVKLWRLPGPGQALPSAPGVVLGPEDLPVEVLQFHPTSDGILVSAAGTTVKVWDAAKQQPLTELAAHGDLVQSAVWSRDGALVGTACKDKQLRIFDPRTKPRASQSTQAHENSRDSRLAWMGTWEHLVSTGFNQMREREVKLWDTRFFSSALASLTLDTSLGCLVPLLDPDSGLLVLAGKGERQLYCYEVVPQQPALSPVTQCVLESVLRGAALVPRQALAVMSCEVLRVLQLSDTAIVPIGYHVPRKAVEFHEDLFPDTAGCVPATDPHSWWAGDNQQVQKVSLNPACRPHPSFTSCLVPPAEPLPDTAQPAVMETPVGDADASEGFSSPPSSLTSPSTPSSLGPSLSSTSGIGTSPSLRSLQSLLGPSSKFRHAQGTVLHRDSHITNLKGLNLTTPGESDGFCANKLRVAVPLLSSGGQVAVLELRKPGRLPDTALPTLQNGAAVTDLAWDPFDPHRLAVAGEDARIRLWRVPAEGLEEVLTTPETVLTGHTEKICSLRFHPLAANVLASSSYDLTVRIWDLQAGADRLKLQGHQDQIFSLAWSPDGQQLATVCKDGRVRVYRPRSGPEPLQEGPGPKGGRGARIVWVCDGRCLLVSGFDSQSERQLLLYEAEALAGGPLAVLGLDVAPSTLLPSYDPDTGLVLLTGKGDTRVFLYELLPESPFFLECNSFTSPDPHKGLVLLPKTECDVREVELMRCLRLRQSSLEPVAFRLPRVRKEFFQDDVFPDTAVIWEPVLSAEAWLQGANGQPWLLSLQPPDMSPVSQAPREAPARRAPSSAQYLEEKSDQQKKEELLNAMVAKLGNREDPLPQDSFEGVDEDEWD
Sequence of UniProt Q96DG6 (Q96DG6 whole entry, looked up): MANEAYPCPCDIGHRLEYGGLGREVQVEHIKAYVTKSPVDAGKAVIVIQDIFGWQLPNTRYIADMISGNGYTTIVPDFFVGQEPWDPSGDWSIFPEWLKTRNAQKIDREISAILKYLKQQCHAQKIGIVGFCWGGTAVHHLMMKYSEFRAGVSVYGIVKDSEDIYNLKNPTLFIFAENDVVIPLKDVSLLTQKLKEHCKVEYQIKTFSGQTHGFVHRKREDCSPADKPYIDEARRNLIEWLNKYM
Sequence of UniProt Q15398 (Q15398 whole entry, looked up): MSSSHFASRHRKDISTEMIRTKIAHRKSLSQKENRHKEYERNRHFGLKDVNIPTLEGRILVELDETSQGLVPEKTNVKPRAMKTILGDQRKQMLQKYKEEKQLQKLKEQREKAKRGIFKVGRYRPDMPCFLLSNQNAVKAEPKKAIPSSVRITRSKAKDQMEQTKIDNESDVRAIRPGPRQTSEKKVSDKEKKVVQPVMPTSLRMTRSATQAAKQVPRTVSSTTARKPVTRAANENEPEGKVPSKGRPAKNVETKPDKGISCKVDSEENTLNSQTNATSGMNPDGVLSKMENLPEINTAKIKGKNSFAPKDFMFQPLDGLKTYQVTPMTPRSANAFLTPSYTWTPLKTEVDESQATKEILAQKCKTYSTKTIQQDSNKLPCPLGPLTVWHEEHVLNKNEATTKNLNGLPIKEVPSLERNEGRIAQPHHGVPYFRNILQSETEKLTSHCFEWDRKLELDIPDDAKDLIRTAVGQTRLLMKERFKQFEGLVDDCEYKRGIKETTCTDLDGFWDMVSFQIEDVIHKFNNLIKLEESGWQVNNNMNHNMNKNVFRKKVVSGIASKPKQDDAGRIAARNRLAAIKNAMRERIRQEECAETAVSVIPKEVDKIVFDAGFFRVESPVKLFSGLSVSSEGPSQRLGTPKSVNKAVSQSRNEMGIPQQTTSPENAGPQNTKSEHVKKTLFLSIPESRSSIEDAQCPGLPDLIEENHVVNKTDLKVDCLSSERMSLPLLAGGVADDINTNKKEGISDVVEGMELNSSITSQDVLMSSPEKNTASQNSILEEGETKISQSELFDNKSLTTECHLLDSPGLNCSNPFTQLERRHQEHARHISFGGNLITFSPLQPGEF
Sequence of UniProt P17661 (P17661 whole entry, looked up): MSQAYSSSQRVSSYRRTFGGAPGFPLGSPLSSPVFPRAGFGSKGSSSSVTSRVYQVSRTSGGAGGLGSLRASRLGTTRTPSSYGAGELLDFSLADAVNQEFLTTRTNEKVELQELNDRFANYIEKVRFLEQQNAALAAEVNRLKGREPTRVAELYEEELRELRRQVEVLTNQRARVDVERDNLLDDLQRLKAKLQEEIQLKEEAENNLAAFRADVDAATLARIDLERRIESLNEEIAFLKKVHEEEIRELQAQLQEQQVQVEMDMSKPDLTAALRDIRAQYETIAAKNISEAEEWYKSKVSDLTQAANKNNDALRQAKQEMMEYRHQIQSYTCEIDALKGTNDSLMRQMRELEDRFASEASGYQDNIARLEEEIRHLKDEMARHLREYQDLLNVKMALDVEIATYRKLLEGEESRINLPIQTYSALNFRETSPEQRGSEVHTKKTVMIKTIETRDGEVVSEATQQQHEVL
Sequence of UniProt Q6P3S1 (Q6P3S1 whole entry, looked up): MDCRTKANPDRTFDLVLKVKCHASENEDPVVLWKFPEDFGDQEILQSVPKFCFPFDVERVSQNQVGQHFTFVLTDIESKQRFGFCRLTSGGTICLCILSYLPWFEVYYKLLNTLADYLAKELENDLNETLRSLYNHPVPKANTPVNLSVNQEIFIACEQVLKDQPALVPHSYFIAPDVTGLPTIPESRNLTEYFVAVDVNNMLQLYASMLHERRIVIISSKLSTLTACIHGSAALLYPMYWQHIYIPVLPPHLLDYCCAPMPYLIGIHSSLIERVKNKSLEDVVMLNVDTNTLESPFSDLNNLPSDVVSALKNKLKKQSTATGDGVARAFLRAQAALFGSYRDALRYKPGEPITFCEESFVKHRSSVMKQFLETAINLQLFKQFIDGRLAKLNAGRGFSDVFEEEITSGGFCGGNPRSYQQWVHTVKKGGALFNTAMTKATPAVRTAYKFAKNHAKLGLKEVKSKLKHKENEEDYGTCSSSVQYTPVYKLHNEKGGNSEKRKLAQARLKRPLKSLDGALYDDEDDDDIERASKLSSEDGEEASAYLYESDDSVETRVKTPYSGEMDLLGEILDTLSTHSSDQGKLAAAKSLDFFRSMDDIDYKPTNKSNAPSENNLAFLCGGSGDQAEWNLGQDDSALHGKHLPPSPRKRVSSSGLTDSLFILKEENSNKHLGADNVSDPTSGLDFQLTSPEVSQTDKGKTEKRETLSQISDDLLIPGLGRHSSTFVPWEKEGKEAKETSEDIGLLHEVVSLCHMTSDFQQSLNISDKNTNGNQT
Sequence of UniProt P67870 (P67870 whole entry, looked up): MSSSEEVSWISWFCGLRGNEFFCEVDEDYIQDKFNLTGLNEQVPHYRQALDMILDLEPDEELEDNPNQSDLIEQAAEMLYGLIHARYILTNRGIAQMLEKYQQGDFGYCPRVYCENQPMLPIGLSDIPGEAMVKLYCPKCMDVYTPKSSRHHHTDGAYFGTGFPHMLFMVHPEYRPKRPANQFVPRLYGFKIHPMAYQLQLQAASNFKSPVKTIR
Sequence of UniProt P41240 (P41240 whole entry, looked up): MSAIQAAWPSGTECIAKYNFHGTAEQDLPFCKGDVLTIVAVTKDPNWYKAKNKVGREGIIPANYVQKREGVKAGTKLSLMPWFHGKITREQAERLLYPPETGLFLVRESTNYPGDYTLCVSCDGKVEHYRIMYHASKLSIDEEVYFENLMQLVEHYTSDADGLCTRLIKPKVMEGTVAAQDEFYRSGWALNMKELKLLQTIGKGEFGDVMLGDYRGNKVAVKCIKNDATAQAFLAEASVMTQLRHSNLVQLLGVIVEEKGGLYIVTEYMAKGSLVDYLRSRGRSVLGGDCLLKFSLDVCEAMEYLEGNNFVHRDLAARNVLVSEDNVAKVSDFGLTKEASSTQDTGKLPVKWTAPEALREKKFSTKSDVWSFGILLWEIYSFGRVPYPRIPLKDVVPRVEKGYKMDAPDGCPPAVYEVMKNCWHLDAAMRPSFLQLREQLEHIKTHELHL

Compound in the first test: Cc1sc2c(c1C)C(c1ccc(Cl)cc1)=N[C@@H](CC(=O)OC(C)(C)C)c1nnc(C)n1-2
Put plainly: log2 fold change, soluble protein after heating vs DMSO (PISA); higher = thermal stabilisation; K562 lysate, 10 uM; active = over 0.2 and 3.5 SD of the protein, either way, in both replicates (recomputed). The method in brief:
(§1)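 Thermal stability, expressed as log-two fold change relative to solvent controls, is given from duplicates. Crude K562 extract in PBS pH 7.4 with 1 mM MgCl2, at 1 mg/mL protein, was treated with 10 μM compound for 30 min and heated in aliquots for 3 min across 48°C-58°C. After pooling, adjustment to 0.5% NP-40 at 4°C and centrifugation at 21,000xg for 90 min, supernatant protein was measured by TMTpro 16plex LC-MS/MS with channel sums equalised.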
With DMAC2L (UniProt Q99766), the log2 fold change is -0.005.

For the target CMBL (UniProt Q96DG6), the log2 fold change was -0.041.

Consider DOCK8 (UniProt Q8NF50), for which the log2 fold change was 0.005.

On to DCP1A (UniProt Q9NPI6), for which the log2 fold change was 0.018.

For the target CORO7 isoform 3 (UniProt P57737), the log2 fold change is 0.018. Turning to CINP isoform 3 (UniProt Q9BW66), the log2 fold change was -0.157.

Turning to DENND4A isoform 2 (UniProt Q7Z401), the log2 fold change is 0.039. Take CXorf38 (UniProt Q8TB03): the log2 fold change was -0.004. The same measure, in the same setting: in the case of DDX54 isoform 2 (UniProt Q8TDD1) it was 0.052; in that of CSDE1 isoform 4 (UniProt O75534), 0.046; in that of COG2 (UniProt Q14746), 0.001. Turning to CKAP5 (UniProt Q14008), the log2 fold change is 0.014. The same measure, in the same setting: under DICER1 (UniProt Q9UPY3) stands 0.029; under DENND6A (UniProt Q8IWF6), 0.039. On to CSNK2B (UniProt P67870), for which the log2 fold change was 0.03. With DENND1B (UniProt Q6P3S1), the log2 fold change is -0.182. The same measure, in the same setting: in the case of CSK (UniProt P41240) it was -0.057; in that of CWC22 (UniProt Q9HCG8), 0.079. Same read-out and setting: in the case of CSTF2 (UniProt P33240) it was -0.032. On to COTL1 (UniProt Q14019), for which the log2 fold change was 0.031.

For CNIH4 (UniProt Q9P003), the log2 fold change was 0.11.

DAZAP1 (UniProt Q96EP5): the log2 fold change is 0.088. CLIC2 (UniProt O15247): the log2 fold change is 0.017.

For the target DLGAP5 (UniProt Q15398), the log2 fold change was -0.036. Regarding COG7 (UniProt P83436), the log2 fold change is -0.034. For COG5 isoform 2 (UniProt Q9UP83), the log2 fold change is -0.003.

In the case of COL6A5 (UniProt A8TX70), the log2 fold change is -0.061.

For the target DES (UniProt P17661), the log2 fold change is -0.219. With DCP2 (UniProt Q8IU60), the log2 fold change was 0.026.

Compound in the next test: c1ccc([C@@H]2C[C@H]2NC2CCNCC2)cc1
Described as above. The gist of the method: as §1
DMAC2L (UniProt Q99766): the log2 fold change is -0.061. On to CMBL (UniProt Q96DG6), for which the log2 fold change was -0.078. For DOCK8 (UniProt Q8NF50), the log2 fold change was 0.05.

As for DCP1A (UniProt Q9NPI6), the log2 fold change is -0.026. Still for that read-out and setting: in the case of CORO7 isoform 3 (UniProt P57737) it was 0.036.

As for CINP isoform 3 (UniProt Q9BW66), the log2 fold change was -0.145. Take DENND4A isoform 2 (UniProt Q7Z401): the log2 fold change is -0.064. Turning to CXorf38 (UniProt Q8TB03), the log2 fold change is 0.031. Take DDX54 isoform 2 (UniProt Q8TDD1): the log2 fold change is 0.008. Turning to CSDE1 isoform 4 (UniProt O75534), the log2 fold change is 0.04. On the same count and under the same terms, under COG2 (UniProt Q14746) stands 0.009; under CKAP5 (UniProt Q14008), 0.048; under DICER1 (UniProt Q9UPY3), -0.038. On the same count and under the same terms, in the case of DENND6A (UniProt Q8IWF6) it was 0.023; in that of CSNK2B (UniProt P67870), -0.016; in that of DENND1B (UniProt Q6P3S1), 0.014. On to CSK (UniProt P41240), for which the log2 fold change was -0.037. Take CWC22 (UniProt Q9HCG8): the log2 fold change is 0.237. Take CSTF2 (UniProt P33240): the log2 fold change is 0.01. In the case of COTL1 (UniProt Q14019), the log2 fold change is 0.064.

On to DAZAP1 (UniProt Q96EP5), for which the log2 fold change is -0.086.

CLIC2 (UniProt O15247): the log2 fold change is 0.029.

DLGAP5 (UniProt Q15398): the log2 fold change was -0.015. Turning to COG7 (UniProt P83436), the log2 fold change is 0.012. Regarding COG5 isoform 2 (UniProt Q9UP83), the log2 fold change is 0.033. As to COL6A5 (UniProt A8TX70), the log2 fold change was -0.545.

Take DES (UniProt P17661): the log2 fold change was -0.131. Same read-out and setting: in the case of DCP2 (UniProt Q8IU60) it was 0.048.
